Source: PubChem BioAssay AID651724 (National Center for Advancing Translational Sciences (NCATS), 2012)
In all, about 340,000 compounds went through this assay and about 1,700 (0.5%) were called active. Roughly 2% stayed inconclusive and do not appear here. Many of the other results were omitted from the sample, so actives are more common in it than they were. A number with no mark means an inactive call. No stated cut-off is given here; in the data, active means activity change below about -65%; inconclusive means mostly about -30% to -63%; inactive means weaker than that.

Test system: CtBP / adenovirus E1A interaction (AlphaScreen)
Assay: qHTS Assay for Inhibitors of the CtBP/E1A Interaction
Conditions: AlphaScreen GST-E1A/His-CtBP binding, 1536-well; stronger effect = lower value
Summary of the method: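 Protein mix (5X: 125 nM each GST-E1A, His-CtBP) was incubated with pinned compound 2 h at 37 deg C in dark, in 50 mM Tris pH 8.0 buffer with 300 mM NaCl. Glutathione donor and nickel acceptor beads followed; AlphaScreen signal read after 1 h.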
On the % scale 0 is the no-effect control and ±100 the full control effect.

SMILES | activity change
Cc1ccc(CN2CCN(c3ncccn3)CC2)c(C)c1 | -0.239%
O=C(COc1cc2oc(=O)c3c(c2cc1Cl)CCC3)NCCCN1CCOCC1 | -65.9% (active)
O=C(CSc1nnc(-c2ccncc2)o1)Nc1cccc(Cl)c1 | 6.8%
O=C(NCCCn1ccnc1)C(=O)NCC1OCCN1S(=O)(=O)c1cc(F)ccc1F (stereo not given) | -71.2% (active)
CC(=O)Nc1cc(-c2ccccc2N(C)C)cn2c(-c3ccc(F)c(Cl)c3)cnc12 | -22.9%
COC(=O)c1ccc(NC(=O)CSc2nc(N)c(NC(=O)c3ccc(Br)o3)c(=O)[nH]2)cc1 | -65.1% (active)
CCCOc1ccc(F)cc1-c1cc(C(=O)NCc2ccc(F)cc2)[nH]n1 | 0%
CCOC(=O)c1ccc(Nc2cc3ccccc3c(=O)[nH]2)cc1 | 2.43%
COc1ccc(-c2coc3c(C(=O)NC(C)C)cccc23)c(C)c1 | -12.9%
CC1CCCC(NC(=O)COC(=O)c2ccccc2C(=O)N(C)C2CCCCC2)C1C (stereo not given) | -2.61%
Cc1c(NC(=O)CSc2cccc3cccnc23)c(=O)n(-c2ccccc2)n1C | -87.1% (active)
CC(C)NC(=O)C1(C)CCCCCN1C(=O)c1ccc(-c2ccccc2)cc1 (stereo not given) | -11.1%
COc1ccc(CCNS(=O)(=O)c2cccc3cccnc23)cc1OC | -9.76%
CC1(C(=O)NS(=O)(=O)c2ccccc2)CCN1C(=O)Cc1ccc(-c2ccccc2)cc1 (stereo not given) | 1.02%
Cc1ccc(S(=O)(=O)N2CCC(N3CCCCCC3)CC2)cc1 | -10.9%
COCC1CCCCN1C(=O)c1cc(COc2ccc(C)c(C)c2)on1 (stereo not given) | -0.436%
COc1cccc(/C=N/Nc2ncc(C(F)(F)F)cc2Cl)c1O | -98.2% (active)
O=C(COc1ccccc1F)Nc1nc(-c2ccccn2)cs1 | -89% (active)
C[C@@H]1CN([C@@H](C)CO)C(=O)c2cc(Br)cnc2O[C@H]1CN(C)Cc1ccc(-c2ccccc2)cc1 | -2.2%
O=C(Nc1ccc(C(=O)O)cc1)/C(=C/c1ccc([N+](=O)[O-])cc1)NC(=O)c1ccccc1 | -2.48%
O=C(NCc1ccc(F)cc1)c1cc(C2CCCCN2C(=O)c2cccs2)on1 (stereo not given) | 4.5%
COc1ccccc1-c1cc2nc(NCc3cccc(Cl)c3)ccn2n1 | 3.38%
CC(O)(c1cccc(F)c1)c1nc(-c2ccc3c(c2)OCO3)cs1 (stereo not given) | 0.33%

SMILES | activity change
CCN(CC)C(=O)CSc1nc2ccccc2o1 | 4.11%
COc1cccc(OCc2cc(/C=N/NC(=O)c3nc(Cl)c(Cl)c(N)c3Cl)ccc2OC)c1 | 7.69%
COC(=O)[C@@]12C[C@@H](CC(=O)NCc3cccc(C(F)(F)F)c3)C(=O)N(Cc3ccco3)C1=CCC(C)(C)C2 | -3.58%
Cc1ccc(Nc2ncnc3c2cnn3C)c(C)c1 | 3.32%
COc1ccc(CCn2c(=N)c(C(=O)NCc3ccco3)cc3c(=O)n4cccc(C)c4nc32)cc1 | -81.7% (active)
C=CCNC(=O)COc1coc(CN2CCN(Cc3ccccc3)CC2)cc1=O | 2.1%
CCOC(=O)N1CCN(C(c2ccnc3ccccc23)c2nnnn2-c2c(C)cccc2C)CC1 (stereo not given) | 0%
CCOC(=O)N/N=C/c1cccnc1 | 25.9%
Oc1ccc(/C=N/Nc2ccc(C(F)(F)F)cn2)cc1O | -14%
CCOC(=O)N1CCN(C(=O)C[C@@H]2C[C@@]3(C(=O)OC)CCCCC=C3N(CCC3=CCCCC3)C2=O)CC1 | -2.03%
O=C(OCC(=O)N1CCCCCC1)c1ccc(Cl)nc1 | -1.48%
O=c1[nH]c(NCCO)nnc1Cc1ccc(Cl)cc1 | 0.739%
N#CCCN(C(=S)Nc1ccc(Cl)c(Cl)c1)C1CCCCC1 | 0%
CCCS(=O)(=O)NC(=O)C1(C)CCCN(C(=O)c2ccnc(Cl)c2)C1 (stereo not given) | -15.6%
Nc1cccc(-c2cncc(N3CCN(Cc4ccccn4)CC3)n2)c1 | 1.71%
CC(C)N=C1CCCC1C(=S)SSC(=S)C1CCCC1=NC(C)C (stereo not given) | -5.04%
CCOC(=O)c1nc(Nc2ccc(C(=O)OC)cc2)c2ccccc2n1 | -86.6% (active)
O=C(Nc1ccc2c(c1)OCCO2)C(C1CC1)N1CCC(Cc2ccccc2)CC1 (stereo not given) | -10.3%
COc1ccc(CCCNC(=O)C2Cc3c(-c4cccc(C(N)=O)c4)ccnc3O2)cc1 (stereo not given) | -0.248%
COc1ccc(-c2ccc(CN3C(CC(C)C)C(=O)N(Cc4cn(CC5CCCCC5)nn4)CCS3(=O)=O)cc2)cc1 (stereo not given) | -0.831%
COc1cccc(/C=N/NC(=O)c2[nH]nc3c2CCc2ccccc2-3)c1O | -67.1% (active)
COc1ccc(/C=N/NC(=O)c2ccncc2)cc1CN1CCCc2ccccc21 | 13.2%
COc1ccc(Br)cc1/C=N/Nc1ccc(Cl)c(C(=O)O)c1 | -2.31%

SMILES | activity change
Cc1ccc(S(=O)(=O)N2CCC(=O)N([C@H](COCc3ccccc3)C(C)C)CC2)cc1 | 3.58%
CCOC(=O)[C@]12CCCC=C1N(CCC1=CCCCC1)C(=O)[C@H](CC(=O)N1CCN(C(=O)c3ccco3)CC1)C2 | -6.31%
Cc1cc(Cl)ccc1-c1nc(NCCN(C)C)nc2ccsc12 | -3.67%
Cc1ccsc1C(=O)N/N=C/c1ccc([N+](=O)[O-])cc1 | -4.19%
O=C1c2ccccc2C(=O)N1CCCc1nc(-c2ccccc2)no1 | 5.59%
Cc1noc(C)c1-c1ccc(C(=O)NCc2ccncc2)c2occc12 | -17.7%
O=Cc1cn(CCOc2ccc(F)cc2)c2ccccc12 | 0%
COc1cncc(-c2cnc3sc(NCCc4ccccn4)nn23)c1 | -68.3% (active)
O=C(NCc1cccnc1)c1cc(C2CCCN(C(=O)CCCc3ccccc3)C2)on1 (stereo not given) | 0.406%
CC(=O)Nc1cc(-c2ccccc2F)cn2c(-c3cccc(C(F)(F)F)c3)cnc12 | -8.33%
CCOC(=O)[C@]12CCCC=C1N(Cc1ccc3c(c1)OCO3)C(=O)[C@H](CC(=O)NCc1cccs1)C2 | -17.2%
O=[N+]([O-])c1ccc2nc(-c3ccccn3)[nH]c2c1 | -90.6% (active)
COc1ccc(/C=N/Nc2ncnc3sc4c(c23)CCCC4)cc1O | -87.1% (active)
CCOc1ccc(CCN2C(=S)N([C@@H](CC(C)C)CN3CCC[C@@H]3CN3C(=S)NC[C@@H]3Cc3ccc(O)cc3)C[C@@H]2CC(C)C)cc1 | -10.9%
Cc1ccc(C(=O)O)cc1NC(=O)c1ccc(Cn2nc(C)c(Cl)c2C)o1 | 0%
Cc1ccc(C(=O)NNC(=O)c2ccncc2)cc1S(=O)(=O)N1CCCCC1 | -2.42%
Cc1c(NC(=O)COC(=O)/C=C/c2cccc(F)c2)c(=O)n(-c2ccccc2)n1C | 0.516%
Cc1nc2c(OCc3ccc(Cl)cc3)cccn2c1N(C)Cc1cccs1 | -7.51%
COCCNC(=O)CSc1nc(N)c(NC(=O)c2ccco2)c(=O)[nH]1 | 12.4%
CN(C)CCNC(=O)c1ccc(-c2cn3c(-c4ccc(Oc5ccccc5)cc4)cnc3cn2)cc1 | -7.14%
OCc1ccc(OCCCOc2cccc3cccnc23)cc1 | -7.66%
COC(=O)C1=CN(c2c(C)cc(C)cc2C)C(N)=C(C#N)C1c1cccc(F)c1 (stereo not given) | 3.08%
COCOCCn1cc(CN2CCS(=O)(=O)N(Cc3ccc(-c4ccc(OC)cc4)cc3)C(CC(C)C)C2=O)nn1 (stereo not given) | -1.08%

SMILES | activity change
COc1ccccc1CNc1nc(Nc2ccccc2Cl)c2sccc2n1 | -5.37%
CC(C)(C)OC(=O)NCCCCCNC(=O)c1[nH]cnc1C(=O)Nc1nccs1 | -77% (active)
Oc1c(CN2CCN(c3ccc(F)cc3)CC2)cc(Cl)c2cccnc12 | -85.8% (active)
CNc1cncc(-c2ccc(NS(C)(=O)=O)cc2)n1 | 0.0496%
Cc1ccc(S(=O)(=O)CC(=O)Nc2c(C)n(C)n(-c3ccccc3)c2=O)cc1 | -13.1%
C=CCC[C@@H](CCCCC)OC(=O)/C=C/[C@@H](O)[C@H](O)C[C@H](O)CC=C | -9.7%
CCOC(=O)N1CCN(C(=O)CSc2nc(=O)n3cccc(C)c3n2)CC1 | -4.84%
O=c1[nH][nH]c2c1[C@H](c1ccc(Cl)cc1)O[C@H](CCc1ccccc1)C2 | 1.98%
COc1ccc(-c2cnc3c(c2)C(=O)N([C@H](C)CO)C[C@@H](C)[C@H](CN(C)Cc2ccccc2)O3)cc1 | -12.8%
CC1CCN(S(=O)(=O)c2nnc(NC(=O)COc3ccccc3F)s2)CC1 | 1.46%
COc1ccc(NC(=O)C2Cc3c(-c4ccc(Cl)cc4)ccnc3O2)cc1 (stereo not given) | 1.32%
CCN(CC)CCCN=Cc1c(O)n(-c2ccc(C)cc2)c(=O)c2ccccc12 | -3%
Cc1ccccc1-c1csc(C(O)c2cccc(Cl)c2)n1 (stereo not given) | 3.42%
CC(=NNC(=S)N1CCCCCC1)c1ccccn1 | -89.7% (active)
CCOc1cc(/C=N/n2cnnc2)c(Br)cc1O | -6.92%
COc1ccc(C(=O)NCC(=O)N/N=C/c2cccnc2)cc1 | 11.7%
CC1(C(=O)NS(=O)(=O)c2ccc(Cl)cc2)CCN1C(=O)CC1CCCC1 (stereo not given) | 2.24%
Oc1ccc(N=Nc2nccs2)c(O)c1 | -92.5% (active)
NC(=S)NN=Cc1ccc(OC(=O)COc2cc(Cl)c(Cl)cc2Cl)cn1 | -89.3% (active)
CCCCn1nnnc1C(c1cc2ccccc2o1)N(C)Cc1ccc(Cl)c(Cl)c1 (stereo not given) | 13.3%
Cc1nnc(N/N=C/c2ccccn2)[nH]c1=O | -90.3% (active)
